The list is not random: actives were taken first. Their share in the collection is about 2.9%.
TSHR antag: Antagonists of the Thyroid Stimulating Hormone Receptor: HTS campaign. Thyrotropin receptor (Homo sapiens), P16473. AID 504810, 2011. hit rate 0.2% among 330,000. TSHR-expressing cells, TSH-stimulated cAMP HTRF, 2 h; stronger effect = lower value. activity change, negative = inhibition, % at 11.5 µM;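 active = activity change below a set negative limit, meaning inhibition stronger than a set level, cut at about -70% in these data; inconclusive = activity change between two set negative limits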; note: % is set by controls: 0 for no effect and ±100 for the full control effect
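TSHR-expressing cells were treated with compounds, then stimulated with TSH at EC80 (4nM final) for 2 hours at 37 deg C. Cellular cAMP was measured by HTRF competition between lysate cAMP and cAMP-d2 for a cryptate-labelled anti-cAMP antibody.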
B2AR arrestin: qHTS assay of beta-arrestin-biased ligands of beta2-adrenergic receptor; Beta-2 adrenergic receptor (Homo sapiens), P07550; beta-arrestin recruitment to beta2AR, cell-based reporter; Potency, µM (highest dose often 46.1 µM), without a hit: top-dose activation, hits mostly activators; hit rate 0.02% among 330,000; AID 492947, 2010; active = well fitted activation curve with a large enough effect; inconclusive = small, poorly fitted or top-dose-only effect;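 note: potency is the fitted concentration of half-maximal effect; 0% = DMSO controls and full agonism = EC100 isoproterenol or metaproterenol; nearly all actives have a fitted effect of over 65% in size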
DRD3 agonist: qHTS of D3 Dopamine Receptor Agonist: qHTS | D(3) dopamine receptor (Homo sapiens), P35462 | D3R DiscoveRx beta-arrestin cells, luminescence, 90 min | max activation, % | hit rate 0.58% among 410,000 | AID 652048, 2013; in the data active = max activation above about 30%; note: 0% is about no effect
Target sequence (P35462 whole entry, looked up): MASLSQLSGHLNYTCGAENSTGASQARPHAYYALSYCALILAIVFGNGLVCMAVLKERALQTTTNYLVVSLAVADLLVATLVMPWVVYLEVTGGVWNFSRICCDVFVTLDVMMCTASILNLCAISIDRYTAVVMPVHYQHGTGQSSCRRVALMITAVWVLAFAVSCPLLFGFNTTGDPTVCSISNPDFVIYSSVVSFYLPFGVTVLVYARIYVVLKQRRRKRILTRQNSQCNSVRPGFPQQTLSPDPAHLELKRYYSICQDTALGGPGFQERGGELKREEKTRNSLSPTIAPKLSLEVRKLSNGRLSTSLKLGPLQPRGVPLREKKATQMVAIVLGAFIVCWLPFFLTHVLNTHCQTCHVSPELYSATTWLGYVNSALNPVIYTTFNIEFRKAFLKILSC
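Cells at 1500/well, incubated overnight, then treated with pinned compounds (dopamine as control) for 90 min at 37 degrees C. DiscoveRx reagent added for 30 - 60 minutes at room temperature; luminescence read.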
D3 antag: qHTS of D3 Dopamine Receptor Antagonist: qHTS; max response, negative = inhibition, %; D(3) dopamine receptor (Homo sapiens), P35462; hit rate 2.5% among 360,000; AID 652054, 2013; D3R cells, DiscoveRx beta-arrestin luminescence, antagonist mode; stronger effect = lower value; in the data active = max response below about -50%; inconclusive = no clear call, values can overlap the other calls; note: % is set by controls: 0 for no effect and ±100 for the full control effect
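Cells expressing the human receptor were seeded at 1500 cells/well, incubated overnight at 37 degrees C in 5% CO2, then exposed to library compounds with dopamine controls for 90 minutes at 37 degrees C before luminescent detection.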
* marks the source's active call; other numbers are inactive results; ? = inconclusive; nt = not tested or not shown.

SMILES	TSHR antag	B2AR arrestin	DRD3 agonist	D3 antag
Cn1c(Cn2nnc3ccccc32)nnc1SCC(=O)N1c2ccccc2Sc2ccccc21	14.6	3.7%	-22.3	-54.9*
CCOC(=O)c1c(C)oc2ccc(OCc3cc(C(=O)OC)oc3C)cc12	-5.4	0.4%	32.9*	38.5
CCOc1ccc(N/C(SC)=C(/C#N)C(N)=O)cc1	0.0	-0.4%	0.5	-53.3*
Nc1sccc1C(=O)NCc1ccccc1	nt	nt	1.5	-10.4
O=C(c1ccccc1Cl)N1CCN(Cc2ccc3c(c2)OCO3)CC1	-12.9	-0.6%	-25.6	-20.2
O=C(CC(c1ccccc1)c1ccccc1O)NCCN1CCOCC1 (stereo not given)	3.5	-0.3%	-3.6	-54.9*
COC(=O)c1ccc(CN2C(=O)NC3(CCC(C)CC3)C2=O)cc1 (stereo not given)	1.2	-0.1%	1.1	5.5
CCN(CC)CCOC(=O)CCc1cccc2ccccc12	-9.3	0.1%	0.9	-66.2*
CCN(CC)CCOC(=O)c1ccc(NC(=O)CCCN2C(=O)/C(=C/c3cccs3)SC2=S)cc1	18.2	0.4%	-46.1	-74.1*
COCCCNC(=S)N/N=C/c1ccc(O)cc1O	-3.6	0.3%	32.0*	-4.8
CC(=O)c1c(C)oc2ccc(OCc3ccccc3)cc12	-10.9	-0.4%	-2.6	-2.9
Nc1nc(-c2cccnc2)nc(N2CCCCC2)n1	0.6	-0.9%	32.9*	4.9
Cc1cc(C)c2nc(C)cc(N/N=C/c3ccc(O)cc3)c2c1	-2.0	0.3%	-18.4	?
CCc1nc(SCC(=O)N2CCN(c3ccccc3)CC2)c2oc3ccccc3c2n1	0.9	-0.4%	47.6*	13.1
Cc1ccc(CNC(=O)Cn2ccn(-c3ccc(F)c(F)c3)c(=O)c2=O)cc1	nt	nt	-10.4	nt
CC1CN(C(=O)CCC(=O)NCc2cccs2)c2cc(Cl)ccc2O1 (stereo not given)	nt	nt	-20.0	nt
COc1ccc(C2=CC(=O)C[C@H](c3ccc(OC)c(OC)c3)C2)cc1	-30.8	0.0%	15.3	16.8
COc1ccc(C(=O)CC(=O)C(=O)Nc2ccc(C)cc2Cl)cc1	8.9	0.3%	7.9	-64.0*
O=S(=O)(CC(CN1CCCCC1)N1CCCCC1)c1ccc2ccccc2c1 (stereo not given)	-2.5	0.0%	-25.8	-85.0*
Cc1ccc(S(=O)(=O)N2CCC(C(=O)N[C@@H](Cc3ccccc3)C(=O)O)CC2)cc1	5.7	0.0%	37.1*	-8.7
CS(=O)(=O)c1nc(-c2ccc(Br)cc2)cc(-c2ccccc2)c1C#N	?	0.0%	12.0	-17.0
CCCCC(F)(F)[C@@]1(O)CC[C@H]2[C@@H](CC(=O)[C@@H]2CCCCCCC(=O)O)O1	nt	nt	1.5	nt
CC1(C)N=C(c2ccccc2)C(=O)N1	26.8	-1.1%	9.5	13.8
O=C(O)CCC(=O)N1N=C(c2cccs2)CC1c1cccc([N+](=O)[O-])c1 (stereo not given)	-11.4	-1.2%	-1.3	19.2
Cc1cccc(C)c1NC(=O)C(c1ccccc1OC(F)(F)F)N1CCN(C/C=C/c2ccccc2)CC1 (stereo not given)	nt	nt	-14.8	-63.3*
SMILES	TSHR antag	B2AR arrestin	DRD3 agonist	D3 antag
COc1nccnc1NS(=O)(=O)c1ccc(NC(=S)NC(=O)c2cccc(F)c2)cc1	-7.7	-0.9%	-3.2	-61.6*
Cc1ccc(S(=O)(=O)CC(CN2CCCCC2)N2CCCCC2)cc1 (stereo not given)	21.1	-0.1%	-13.9	-68.2*
CC1=C(C#N)C(c2ccc3ncccc3c2)C(C#N)=C(C)N1	-5.9	-0.4%	17.7	-60.5*
Cc1ccc(S(=O)(=O)c2nc(-c3cccs3)oc2SCc2ccc(F)cc2)cc1	nt	nt	4.0	nt
CCOC(=O)c1cc2c(C)n(-c3ccc(OCC)cc3)c(C)c2cc(C(=O)OCC)c1=O	-1.6	-2.3%	-2.2	3.7
c1ccc(-c2nnc(SCCC3OCCCO3)o2)cc1	-5.4	0.6%	102.9*	12.7
CCOc1ccc(-c2nn(-c3ccccc3)cc2C2NC(=O)NC(C)=C2C(=O)OC(C)C)cc1 (stereo not given)	nt	nt	2.1	nt
CCCn1c(Sc2nc3c(c(=O)[nH]c(=O)n3C)n2CCC)nc2c1c(=O)[nH]c(=O)n2C	2.2	-0.3%	0.0	-57.1*
O=C(COc1ccccc1O)NCCN1CCOCC1	3.7	0.0%	-14.6	-1.2
CCc1ccc(-n2nc(C)c3c(C)cc(=O)n(CC(=O)Nc4cc(C)ccc4C)c32)cc1	nt	nt	-9.6	nt
O=C(Nc1ccc(Br)cc1)N1CCC(CN2CCCC2)CC1	nt	nt	-12.6	nt
COc1ccc2c(COC(=O)c3cccc(S(=O)(=O)NCC(C)C)c3)cc(=O)oc2c1	-8.1	-0.7%	31.9*	46.3
Cc1cc(Cl)c(S(=O)(=O)N/N=C/c2ccc3c(c2)OCO3)c(Cl)c1	15.9	-0.1%	-14.7	?
COc1nccnc1NS(=O)(=O)c1ccc(NC(=S)NC(=O)c2cccnc2)cc1	13.8	-0.7%	-8.8	-22.0
O=C(NC1CCN(Cc2ccccc2)CC1)c1cccc(Br)c1	7.8	-0.4%	-44.4	-84.5*
CC1Cn2c(C(=O)NCc3ccccc3Cl)cc3cccc(c32)S1 (stereo not given)	nt	nt	9.4	nt
COC1=C(OC)C(=O)C(Sc2ccc3ccccc3c2)=CC1=O	nt	nt	-28.3	-62.4*
CC(=O)N1CCc2cc(S(=O)(=O)N3c4ccccc4CC3C)ccc21 (stereo not given)	-13.0	0.1%	-8.5	-51.5*
Cc1cccc(N2CCN(Cc3nc(-c4cccc(Cl)c4)oc3C)CC2)n1	11.6	-0.5%	-12.4	?
O=C1Nc2ccccc2-c2nnnn2C1N1CCCC1 (stereo not given)	nt	nt	-3.1	1.5
Cc1ccc(P(=O)(c2ccc(C)cc2)[C@@H](NC(c2ccccc2)c2ccccc2)c2ccccc2)cc1	nt	nt	-17.0	-108.7*
O=C1CSC(c2ccccc2F)N1CCN1CCCCC1 (stereo not given)	10.4	-0.2%	-6.5	-85.9*
Cc1cccc(OCCOCCn2c(-c3ccc(Cl)cc3)nc3ccccc3c2=O)c1C	nt	nt	-4.8	nt
O=C1C2CCCCN2C(=O)N1CCCCN1CCN(c2cccc(Cl)c2)CC1 (stereo not given)	2.8	0.3%	1.2	-60.5*
O=C(NCCc1ccccc1)c1cccnc1N1CCCCCC1	-80.4*	-3.1%	2.5	-12.5
SMILES	TSHR antag	B2AR arrestin	DRD3 agonist	D3 antag
CN(C)CCCOc1ccc(C(C)(C)c2ccccc2)cc1	20.9	0.0%	-8.4	-68.5*
CCOc1cccc(OCCOCCN2CCCC2)c1	1.8	-0.2%	-17.3	?
COc1ccc(-n2cc(CNCCc3ncc(C)[nH]3)c(-c3ccccc3Cl)n2)cc1	-5.9	0.1%	-3.0	-18.8
COCCN(C(=O)CCC(=O)Nc1nccs1)C(C(=O)NC(C)(C)C)c1ccc(C)cc1 (stereo not given)	-2.3	-0.3%	38.2*	3.0
C[C@H]1NCc2cc(-c3ccc4c(=O)c(C(=O)O)cn(C5CC5)c4c3OC(F)F)ccc21	nt	nt	5.3	nt
CCOc1ccccc1NC(=O)C(NCCc1ccc(OC)cc1)c1ccccc1 (stereo not given)	-73.2*	-0.1%	0.9	11.5
CCOc1ccc(N2CC(c3nc(-c4cc(OC)c(OC)c(OC)c4)no3)CC2=O)cc1 (stereo not given)	nt	nt	2.0	nt

Screens: PubChem BioAssay, National Center for Advancing Translational Sciences (NCATS)
